{
  "source": "PubChem BioAssay AID623911",
  "about": "(Vanderbilt High Throughput Screening Facility, 2012)",
  "note": "Screen size: about 2,100 compounds; about 770 (37%) were called active. The list shows a part of the results. Unmarked numbers belong to inactive results.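 Rule for the calls: active = by-eye trace score of 1 for enhancers or -1 for inhibitors, so actives lie on both sides (some results past the limit were not filed as active); inactive = score 0, or 3 fluorescent, or 4 baseline rise.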",
  "data": [
    {"molecular_target": "G protein-activated inward rectifier potassium channel 2 (Homo sapiens) + G protein-activated inward rectifier potassium channel 1 (Homo sapiens) (UniProt P48051+P48549)", "sequence (P48051 whole entry, looked up)": "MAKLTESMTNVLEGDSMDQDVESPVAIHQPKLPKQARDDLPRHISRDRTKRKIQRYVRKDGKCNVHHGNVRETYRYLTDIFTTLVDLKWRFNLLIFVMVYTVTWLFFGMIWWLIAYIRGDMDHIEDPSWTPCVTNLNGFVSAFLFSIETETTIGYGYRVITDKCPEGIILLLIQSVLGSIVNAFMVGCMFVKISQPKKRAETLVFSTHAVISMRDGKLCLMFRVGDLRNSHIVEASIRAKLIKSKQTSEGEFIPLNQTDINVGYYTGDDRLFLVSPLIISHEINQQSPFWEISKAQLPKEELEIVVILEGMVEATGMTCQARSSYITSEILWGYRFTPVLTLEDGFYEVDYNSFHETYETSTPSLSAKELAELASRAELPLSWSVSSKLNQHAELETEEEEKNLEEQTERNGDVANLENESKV", "sequence (P48549 whole entry, looked up)": "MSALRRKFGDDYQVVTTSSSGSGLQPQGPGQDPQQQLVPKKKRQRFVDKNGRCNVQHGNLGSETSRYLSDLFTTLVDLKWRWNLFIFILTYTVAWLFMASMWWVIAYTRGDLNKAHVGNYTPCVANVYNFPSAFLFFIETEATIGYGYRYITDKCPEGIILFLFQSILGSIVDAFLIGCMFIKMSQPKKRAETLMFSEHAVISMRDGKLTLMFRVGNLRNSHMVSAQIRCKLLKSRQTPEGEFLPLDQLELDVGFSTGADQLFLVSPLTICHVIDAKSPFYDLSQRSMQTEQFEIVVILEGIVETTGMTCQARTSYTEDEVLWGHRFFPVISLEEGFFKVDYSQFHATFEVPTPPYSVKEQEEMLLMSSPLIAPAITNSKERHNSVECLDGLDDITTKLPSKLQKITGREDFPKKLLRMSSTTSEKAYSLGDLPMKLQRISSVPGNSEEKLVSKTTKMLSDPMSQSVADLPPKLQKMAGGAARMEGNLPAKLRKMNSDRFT", "assay": "GIRK1/2 thallium flux modulators, retest, confirmation, cell-based, HEK293 rmGlu8/hGIRK1/2, FluoZin-2 (AID 623911)", "settings": "HEK293 rmGlu8/hGIRK1/2, thallium flux FluoZin-2; actives lie on both sides; glutamate co-added at its EC20 level", "values": [
      {"compound": "O=c1c2c(nc3c(-c4ccccc4)c[nH]n13)CCCC2", "manual score": 0},
      {"compound": "CCCCOC(=O)c1ccc(NC(=S)NC(=O)c2c(Br)c(C)nn2C)cc1", "manual score": 0},
      {"compound": "S=c1[nH]nc(-c2cc3ccccc3o2)n1Cc1ccccc1", "manual score": 0.5},
      {"compound": "O=C(Nc1cccc(-c2nnc(-c3ccccc3)o2)c1)C1CCCO1", "note": "(stereo unspecified)", "manual score": 0},
      {"compound": "C/C(=N/NC(=O)c1cc(Cl)ccc1O)C12CC3CC(CC(C3)C1)C2", "manual score": 0},
      {"compound": "O=C(Nc1nnc(-c2ccc3c(c2)CCCC3)o1)c1ccccc1", "manual score": "1 (active)"},
      {"compound": "CC(=O)Nc1ccc(NC(=O)CSc2nccn2Cc2ccccc2)cc1", "manual score": 0},
      {"compound": "C=CCN(CC=C)C(=S)NC(=O)c1ccc(-c2ccccc2)cc1", "manual score": "1 (active)"},
      {"compound": "COc1ccccc1C(=O)NNC(=S)NC(=O)c1ccco1", "manual score": "1 (active)"},
      {"compound": "O=C(NC(=S)Nc1ccccc1N1CCCCC1)c1ccco1", "manual score": 0},
      {"compound": "Cc1ccc(NC(=S)c2nc3ccccc3[nH]2)c(C)c1", "manual score": "1 (active)"},
      {"compound": "CCOc1ccccc1N1CCN(C(=O)c2cc3c(s2)CCC3)CC1", "manual score": -0.5},
      {"compound": "COc1ccc(C(=O)C2C(c3ccc(-c4ccccc4[N+](=O)[O-])o3)NC(=O)NC2(O)C(F)(F)F)cc1", "note": "(stereo unspecified)", "manual score": "-1 (active)"},
      {"compound": "COc1cc(NC(=O)CSc2nccc(C)n2)c(C)cc1[N+](=O)[O-]", "manual score": 0},
      {"compound": "O=C(COc1ccc(Br)cc1Br)NC(=S)N1CCCc2ccccc21", "manual score": 0},
      {"compound": "S=c1[nH]nc(CSCc2ccc(Cl)cc2Cl)n1-c1ccccc1", "manual score": 0},
      {"compound": "CCOC(=O)C1=C(C)NC(=O)NC1c1ccc(Br)o1", "note": "(stereo unspecified)", "manual score": 0},
      {"compound": "COc1cccc2c1OC[C@@H](CO)[C@H]2N(C)C(=O)Nc1ccccc1", "manual score": 0},
      {"compound": "COc1ccc(-c2c(S(=O)(=O)c3ccccc3)cnn2-c2ccccc2)cc1", "manual score": "-1 (active)"},
      {"compound": "O=c1c2c3c(sc2nc2n1CCCCC2)CCCCC3", "manual score": 0},
      {"compound": "CCn1c(CCNC(=O)c2cccs2)nnc1SCC(=O)Nc1ccc(Cl)cc1", "manual score": 0},
      {"compound": "CN(C)Cc1cc(C(C)(C)C)c(O)c(C(C)(C)C)c1", "manual score": "-1 (active)"},
      {"compound": "CCCn1c(SC(C(=O)Nc2cc(C)ccc2OC)c2ccccc2)nc2ccccc2c1=O", "note": "(stereo unspecified)", "manual score": 0},
      {"compound": "Cc1ccccc1C(=O)NNC(=S)NC(=O)COc1ccccc1", "manual score": "1 (active)"},
      {"compound": "C=CCOc1ccc(/C(O)=C2/C(=O)C(=O)N(CCCN3CCOCC3)C2c2ccccc2)cc1", "note": "(stereo unspecified)", "manual score": 0},
      {"compound": "COc1ccc(C)cc1NC(=O)NCCC1=CCCCC1", "manual score": "1 (active)"},
      {"compound": "O=C(N/N=C/c1ccccn1)c1ccc(Br)cc1", "manual score": "1 (active)"},
      {"compound": "CN(C)CCCOc1ccc(C(C)(C)c2ccccc2)cc1", "manual score": 0},
      {"compound": "Cc1ccc2nc(NC(=S)NC(=O)c3cccs3)sc2c1", "manual score": 0},
      {"compound": "O=S(=O)(Cc1ccccc1)N1CCc2ccccc21", "manual score": 3},
      {"compound": "C=CCCCCCCCCc1nc(=S)[nH][nH]1", "manual score": "1 (active)"}
    ]}
  ]
}
